Most compounds without a hit are left out; they make up all but 7.9% or so of the library.
HCMV antiviral: blocks human cytomegalovirus replication. HFF cells, HCMV-luciferase reporter, 72 h; hits give low values. activity change, negative = inhibition, % at 57.5 µM. 410,000 compounds, 4.5% hits; in the data active = activity change below about -60%; inconclusive = no clear call, values can overlap the other calls; inactive = above about -39%
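Human foreskin fibroblasts infected with luciferase-reporter HCMV at MOI 1 PFU/cell, compounds at two doses. Luciferase measured 72 h post infection; normalized to buffer-only basal and Salinomycin (10uM) controls.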
LASV entry inh: inhibitors of Lassa virus binding or cell entry; Lassa virus pseudotype entry inhibition, cell reporter; Potency, µM (titrated, usually from 37.9 µM), most hits filed as inhibitors; 300,000 compounds, 1.2% hits; calls by dose curve; tested in HEK293 cells; also: nearly all actives have a fitted effect of over 50% in size
MARV entry inh: blocks Marburg virus binding to or entry into cells. 300,000 compounds, 1.8% hits. Potency, µM (highest dose often 37.8 µM), hits mostly inhibitors. Marburg virus pseudotyped entry inhibition, cell reporter; calls by dose curve; tested in HEK293 cells
FMDV inh: foot and mouth disease virus antiviral activity; 410,000 compounds, 1.2% hits; FMDV antiviral cell-based qHTS; Potency, µM (titrated, usually from 57.9 µM), usual class: inhibitors; calls by dose curve; tested in HEK293T cells; also: read-out not given here; nearly all actives have a fitted effect of over 45% in size
HCV inhibitor: blocks hepatitis C virus; Huh7.5.1 HCVcc-Cre infection, luciferase reporter, 44 h; Potency, µM (doses to about 41.8 µM), most hits filed as inhibitors; 340,000 compounds, 3.4% hits; AID 651820; active = well fitted inhibition curve with a large enough effect; inconclusive = small, poorly fitted or top-dose-only effect, or another doubt; inactive = no such curve, though single readings can be large or run the other way
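Antiviral activity was scored by luciferase reporter output from cells infected with HCVcc-Cre (~0.5 moi) in presence of compound, 44 h infection period, cells seeded 1,000/well 4 h prior.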
Hits are given with their value; [ ] = another dose, or the depositor's remark.

For Nc1cc(=O)[nH]c(SCC(=O)Nc2cc(S(=O)(=O)N3CCCCCC3)ccc2Cl)n1 the results were HCMV antiviral inactive, LASV entry inh inactive, MARV entry inh inactive, FMDV inh inactive and HCV inhibitor inactive.
For CC1CCc2nc3ccccc3c(C(=O)OCC(=O)N(C)C3CCS(=O)(=O)C3)c2C1 (stereo not given) the results were HCMV antiviral inactive, LASV entry inh inactive, MARV entry inh inactive, FMDV inh inactive and HCV inhibitor inconclusive.
`CCN(CC)C1CCN(C(=O)c2cnn(-c3nccc(-c4ccco4)n3)c2C(C)C)C1` (stereo not given) gave FMDV inh inactive.
Cc1cc[n+](CC(=O)c2ccc(NC(=O)c3ccccc3)cc2)c2ccccc12 was read as HCMV antiviral -97, FMDV inh inconclusive and HCV inhibitor inactive.
`O=C(Cn1c(-c2cccs2)cc2ccccc21)N1CCN(c2ccc(F)cc2)CC1` gave HCMV antiviral inactive, LASV entry inh inconclusive and FMDV inh inactive.
Screening CN(Cc1ccccc1Cl)C(=O)c1cc2ccccc2o1 returned HCMV antiviral inactive, LASV entry inh inconclusive, MARV entry inh inactive, FMDV inh inactive and HCV inhibitor inactive.
Cc1nn(-c2ccccc2)c(N2CCCC2)c1/C=N/NC(=O)C1CC1 was read as HCMV antiviral -61.3, LASV entry inh inconclusive, MARV entry inh inconclusive, FMDV inh inactive and HCV inhibitor inconclusive.
For Oc1ccc(-c2csc(-c3ccccc3)n2)cc1O the results were HCMV antiviral inactive, LASV entry inh inactive, MARV entry inh inactive, FMDV inh inactive and HCV inhibitor 4.5µM.
Screening CSc1ccccc1OCc1cc(C(=O)NCCn2ccnc2C)no1 returned HCMV antiviral inconclusive, LASV entry inh inactive, MARV entry inh inactive and FMDV inh inactive.
`O=C(/C=C/c1ccc(Br)cc1)NC(=O)c1ccccc1O` gave HCMV antiviral -102, LASV entry inh inactive, MARV entry inh inactive, FMDV inh inactive and HCV inhibitor inactive.
Screening O=C(NCCn1cc(SCc2cccc(F)c2)c2ccccc21)c1cccc(C(F)(F)F)c1 returned HCMV antiviral -92.2, LASV entry inh inactive, MARV entry inh inconclusive and FMDV inh inconclusive.
Screening CC(C)(C)OC(=O)N(CCc1ccccc1)Cc1ccccc1OCc1ccc(NC(=O)C2CCC2)cc1 returned HCMV antiviral inconclusive, FMDV inh inactive and HCV inhibitor 0.56µM.
CS(=O)(=O)c1ccc(Nc2cc3c(cn2)ncn3Cc2ccco2)cc1 was read as HCMV antiviral inactive.
`N#CC12COC3(CCCCC3C1(C#N)C#N)OC2=N` (stereo not given) gave HCMV antiviral inactive, LASV entry inh inactive, MARV entry inh inconclusive, FMDV inh 28.2µM and HCV inhibitor inactive.
`CC1=C[C@@H](C)OC2(C1)C(=O)N(Cc1ccc(Br)cc1)c1cccc(Br)c12` (stereo not given in full) gave LASV entry inh inconclusive and MARV entry inh inactive.
`COc1ccc(CS(=O)(=O)/C(Cl)=C(/Cl)C(=O)Nc2ccc(OC)nc2)cc1` gave LASV entry inh 6.3µM, MARV entry inh 2.8µM, FMDV inh 11µM and HCV inhibitor 4µM.
`COc1cccc(Nc2nccc3[nH]c(-c4cccc(C(C)C)c4)nc23)c1` gave HCMV antiviral inactive.
CCOc1cc(/C=C2\N=C(SC(C)C(N)=O)N(c3ccc(OC(F)F)cc3)C2=O)ccc1O (stereo not given) was read as HCMV antiviral -62, FMDV inh inactive and HCV inhibitor inconclusive.
`CC1=C(N2CC2)C(=O)C(CO)=C(N2CC2)C1=O` gave HCMV antiviral -97, LASV entry inh 0.11µM, MARV entry inh inconclusive, FMDV inh inactive and HCV inhibitor inconclusive.
Screening Cc1ccc(-c2n[nH]c(=S)n2/N=C/c2ccc(C)s2)cc1 returned HCMV antiviral inactive, LASV entry inh 1.3µM, MARV entry inh inactive, FMDV inh inactive and HCV inhibitor inactive.
Screening COc1cccc(N2CCN(C(=O)c3ccc(CS(=O)c4ccccc4C)o3)CC2)c1 (stereo not given) returned HCMV antiviral inactive, LASV entry inh inconclusive, MARV entry inh inactive, FMDV inh inactive and HCV inhibitor inactive.

Assay outcomes as filed in PubChem.
